SMILES strings stand for the structures. Compounds without any hit were thinned out: in the full panel of roughly 83,000, 20% have a hit.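 96-well plates, one dose, 48 hours. Percent growth reported; active if below 10.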 A number with no mark means an inactive call. The source made the active and inactive calls.

The source of these data is PubChem BioAssay (NCI).

Among the test systems are HCT-15 colon; HT29 colon; SNB-75 CNS; SNB-19 CNS; U251 CNS; PC-3 prostate; SK-MEL-5 melanoma; UACC-62 melanoma; LOX IMVI melanoma; SK-MEL-2 melanoma; EKVX NSCLC; SN12C renal; UO-31 renal; TK-10 renal; ACHN renal; CAKI-1 renal; CCRF-CEM leukemia; MOLT-4 leukemia; A498 renal; SK-MEL-28 melanoma.
Holding throughout (test): NCI-60 one-dose screen, 48 h (100 = growth as untreated, 0 = no growth, -100 = all killed)
Common to all, as to conditions: 10 µM unless noted

Take `COc1ccc(/C=N/NC(=O)c2cnn3c2NC(c2ccccc2)C3)cc1OC` (stereo not given): the growth in the assay with HCT-15 colon is 41.8%; in the assay with HT29 colon it was 14%; in the assay on SNB-75 CNS, 51.6%; with SNB-19 CNS it was 62.6%; in the assay on U251 CNS, 54.4%; in the assay on PC-3 prostate it was 56.9%. The growth in the assay with SK-MEL-5 melanoma was 66.7%; with UACC-62 melanoma, 47.7%; in the assay on LOX IMVI melanoma, 56.5%; with SK-MEL-2 melanoma, 41.9%; in the assay with EKVX NSCLC, 87.2%; in the assay on SN12C renal it was 81.8%. Besides, the growth in the assay with UO-31 renal is 78.9%; in the assay with TK-10 renal, 75.6%; in the assay on ACHN renal it was 82.6%; in the assay with CAKI-1 renal, 56.1%; in the assay on CCRF-CEM leukemia it was 66.7%; in the assay with MOLT-4 leukemia it was 50.3%.

Consider `O=C(Nc1cccc(C(=O)N2CCc3ccc(Cl)cc32)c1)c1ccco1`, for which the growth was 24.2% in the assay on HCT-15 colon; 15.9% in the assay with HT29 colon; 0.916% (active) with SNB-75 CNS; 37.6% with SNB-19 CNS; 36.7% in the assay on U251 CNS; 69.7% in the assay on PC-3 prostate. The growth with SK-MEL-5 melanoma was 24.3%; in the assay with UACC-62 melanoma, 36.3%; in the assay with LOX IMVI melanoma, 35.9%; in the assay with SK-MEL-2 melanoma it was 25.8%; with EKVX NSCLC it was 54.1%; in the assay with SN12C renal, 49.6%. For the same compound, the growth in the assay on UO-31 renal was 45.1%; in the assay with TK-10 renal it was 77.6%; in the assay with ACHN renal, 48.2%; with CAKI-1 renal, 29.6%; in the assay on CCRF-CEM leukemia, 29.4%; in the assay on MOLT-4 leukemia, 30.1%.

In the case of `C/C=C(\C)C(=O)NC1=CC[C@@]2(C)C(=CCC3C2CC[C@@]2(C)C3CC[C@@H]2C(C)N(C)C)C1=O` (stereo not given in full), the growth with HCT-15 colon is -32.5% (active); in the assay on HT29 colon it was -19.7% (active); in the assay with SNB-75 CNS, 42.3%; in the assay on SNB-19 CNS, 83%; in the assay with U251 CNS it was 36.3%; with PC-3 prostate, 26.2%. Also, the growth with SK-MEL-5 melanoma was -34.7% (active); in the assay with UACC-62 melanoma it was -16.1% (active); in the assay with LOX IMVI melanoma, -53.2% (active); with SK-MEL-2 melanoma, 86.5%; with EKVX NSCLC it was 32%; with SN12C renal it was 60.6%. Also, the growth was 58.1% with TK-10 renal; 65.6% in the assay with ACHN renal; 63.6% in the assay with CAKI-1 renal; 71.2% in the assay on A498 renal; 15.3% with CCRF-CEM leukemia; 47% in the assay on MOLT-4 leukemia.

On to `NCCCCCCNc1cc(-c2cccc(OC(F)(F)F)c2)nc2ccc(N3CCCC3)cc12`, for which the growth with HCT-15 colon was -54.2% (active); in the assay with HT29 colon it was -2.69% (active); in the assay with SNB-75 CNS, -32.4% (active); in the assay on SNB-19 CNS, 16.5%; in the assay on U251 CNS, -59% (active); in the assay on PC-3 prostate it was -5.66% (active). Besides, the growth in the assay with SK-MEL-5 melanoma is -98.4% (active); in the assay on UACC-62 melanoma, -56.9% (active); in the assay on SK-MEL-28 melanoma, -83.4% (active); in the assay with SK-MEL-2 melanoma it was -63.6% (active); with EKVX NSCLC it was 65.4%; in the assay on SN12C renal it was -20.1% (active). In addition, the growth was -91.5% (active) in the assay on UO-31 renal; -44.4% (active) in the assay with TK-10 renal; -16.6% (active) in the assay on ACHN renal; -45.9% (active) in the assay on CAKI-1 renal; -32.2% (active) in the assay with CCRF-CEM leukemia; -20.7% (active) with MOLT-4 leukemia.

As for `CCCC/C=N/NC(=S)NCc1ccccc1`, the growth with HCT-15 colon is 95.8%; in the assay on HT29 colon, 101%; in the assay with SNB-75 CNS, 86%; with SNB-19 CNS it was 95.9%; in the assay on U251 CNS, 97.1%; in the assay on PC-3 prostate it was 86.1%. Besides, the growth is 97.1% in the assay with SK-MEL-5 melanoma; 93.8% in the assay on UACC-62 melanoma; 98.2% in the assay on SK-MEL-28 melanoma; 106% in the assay with SK-MEL-2 melanoma; 101% in the assay with EKVX NSCLC; 96.1% in the assay on SN12C renal. The growth with UO-31 renal was 93.3%; in the assay on TK-10 renal, 103%; in the assay on ACHN renal, 99.4%; with CAKI-1 renal, 100%; with CCRF-CEM leukemia, 99.1%; in the assay on MOLT-4 leukemia, 95%.

On to `O=C(CCN1CCCC1)Nc1ccc2c(NCCc3ccccc3)c3ccccc3nc2c1`, for which the growth was 12% with HCT-15 colon; 4.99% (active) with HT29 colon; -70.8% (active) with SNB-75 CNS; -17.9% (active) in the assay with SNB-19 CNS; -24% (active) with U251 CNS; -36% (active) in the assay on PC-3 prostate. The growth is 11.2% with SK-MEL-5 melanoma; -55.1% (active) in the assay with UACC-62 melanoma; -17.4% (active) in the assay with SK-MEL-28 melanoma; -58.8% (active) with SK-MEL-2 melanoma; -4.89% (active) in the assay on EKVX NSCLC; -12.5% (active) with SN12C renal. In addition, the growth in the assay on UO-31 renal was -10.8% (active); in the assay with TK-10 renal, 3.29% (active); with ACHN renal it was 11%; in the assay on CAKI-1 renal, 4.47% (active); in the assay with CCRF-CEM leukemia it was -9.81% (active); in the assay on MOLT-4 leukemia, -17.6% (active).

Turning to `C=C(CBr)[C@@H]1CC[C@]2(COC(C)=O)CC[C@]3(C)[C@H](CC[C@@H]4[C@@]5(C)CCCNC(C)(C)[C@@H]5CC[C@]43C)[C@@H]12`, the growth with HCT-15 colon is 24.8%; with HT29 colon, 29.1%; with SNB-75 CNS, 79.8%; in the assay on SNB-19 CNS it was 64.2%; in the assay on U251 CNS it was 37%; in the assay on PC-3 prostate it was 12.9%. Further, the growth in the assay on SK-MEL-5 melanoma is 19.9%; in the assay with UACC-62 melanoma it was 24.8%; with SK-MEL-28 melanoma, 60.7%; with SK-MEL-2 melanoma it was 59.4%; in the assay on EKVX NSCLC it was 46.9%; in the assay on SN12C renal, 48%. Further, the growth in the assay on UO-31 renal was 29.6%; in the assay with TK-10 renal, 41.1%; with ACHN renal, 39.5%; in the assay on CAKI-1 renal it was 37.5%; in the assay with A498 renal, 49.4%; with CCRF-CEM leukemia it was 33.8%. Also, the growth in the assay on MOLT-4 leukemia was 10.9%.

`COc1cc2oc(-c3cccc(C(=O)Nc4ccc(Cl)cc4)c3)cc(=O)c2c(O)c1OC`: the growth in the assay with HCT-15 colon was 70.2%; in the assay on HT29 colon, 66.2%; with SNB-75 CNS it was 24.4%; with SNB-19 CNS, 28.4%; in the assay with U251 CNS it was 23%; in the assay with PC-3 prostate, 55.1%. The growth with SK-MEL-5 melanoma is 58.7%; in the assay with UACC-62 melanoma, 42.7%; with SK-MEL-28 melanoma it was 67.8%; with SK-MEL-2 melanoma it was 83.1%; with EKVX NSCLC, 77.2%; with SN12C renal it was 41.5%. For the same compound, the growth with UO-31 renal was 47%; in the assay with TK-10 renal, 75.5%; with ACHN renal, 33.4%; with CAKI-1 renal it was 55%; in the assay with CCRF-CEM leukemia, 75.6%; in the assay on MOLT-4 leukemia, 74.1%.
